Relative cell viability data for 37 compounds are collected here from the supplement of paper PMC9492666.

Counter-ions that a name gives are not always drawn.

One assay has as its system HCC1937. Put plainly: relative cell viability, compound + RSL3, vs DMSO (fraction of DMSO control); higher = less growth inhibition. The settings on record: 72 h.
The next assay has as its system MDA-MB-231. The description is as above. The following applies: 72 h.
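Also: breast cancer cell viability read out with the CCK-8 kit after co-treatment of each compound with the ferroptosis inducer RSL3.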

For the compound `Cc1cc([N+](=O)[O-])ccc1NS(=O)(=O)c1cc(Cl)ccc1Cl` + COC(=O)c1ccc([C@H]2c3[nH]c4ccccc4c3C[C@H](C(=O)OC)N2C(=O)CCl)cc1 [RSL3], the relative cell viability in the assay with HCC1937 was 0.264; in the assay with MDA-MB-231, 0.515.

Take `COc1cc(C(C)=O)ccc1O` [Acetovanillone] + COC(=O)c1ccc([C@H]2c3[nH]c4ccccc4c3C[C@H](C(=O)OC)N2C(=O)CCl)cc1 [RSL3]: the relative cell viability with HCC1937 came out at 0.389; with MDA-MB-231 it was 0.594.

As for `C=CC[S+]([O-])C[C@H](N)C(=O)O` (some centres undefined) [Alliin] + COC(=O)c1ccc([C@H]2c3[nH]c4ccccc4c3C[C@H](C(=O)OC)N2C(=O)CCl)cc1 [RSL3], the relative cell viability in the assay on HCC1937 turned out to be 0.554; in the assay on MDA-MB-231, 0.704.

Regarding `N#Cc1ccc(Oc2cccc(NC(=O)Nc3ccc(Cl)c(C(F)(F)F)c3)c2)cc1` + COC(=O)c1ccc([C@H]2c3[nH]c4ccccc4c3C[C@H](C(=O)OC)N2C(=O)CCl)cc1 [RSL3], the relative cell viability was 0.0959 in the assay with HCC1937 and 0.216 with MDA-MB-231.

As to `COc1ccc(-c2cc(=O)c3c(O)c(OC)c(OC)c(OC)c3o2)cc1OC` + COC(=O)c1ccc([C@H]2c3[nH]c4ccccc4c3C[C@H](C(=O)OC)N2C(=O)CCl)cc1 [RSL3], the relative cell viability in the assay with HCC1937 stood at 0.343; in the assay on MDA-MB-231, 0.501.

In the case of `CCCCCCCCCCCCCCCC(=O)NCCO` [Palmidrol] + COC(=O)c1ccc([C@H]2c3[nH]c4ccccc4c3C[C@H](C(=O)OC)N2C(=O)CCl)cc1 [RSL3], the results for the relative cell viability with HCC1937 and in the assay with MDA-MB-231 were 0.655 and 0.77, respectively.

Turning to `O=C(O)C(=O)Nc1sc2c(c1C(=O)O)CCNC2` + COC(=O)c1ccc([C@H]2c3[nH]c4ccccc4c3C[C@H](C(=O)OC)N2C(=O)CCl)cc1 [RSL3], the relative cell viability stood at 0.541 in the assay with HCC1937 and 0.648 in the assay with MDA-MB-231.

As for `CC(C)(C)NC(=O)[C@H]1CC[C@H]2[C@@H]3CC[C@H]4NC(=O)C=C[C@]4(C)[C@H]3CC[C@]12C` [Finasteride] + COC(=O)c1ccc([C@H]2c3[nH]c4ccccc4c3C[C@H](C(=O)OC)N2C(=O)CCl)cc1 [RSL3], the figures for the relative cell viability in the assay on HCC1937 and in the assay on MDA-MB-231 were 0.885 and 0.645, respectively.

Turning to `CC(C)c1nc(N(C)S(C)(=O)=O)nc(-c2ccc(F)cc2)c1/C=C/[C@@H](O)C[C@@H](O)CC(=O)O` [Rosuvastatin] + COC(=O)c1ccc([C@H]2c3[nH]c4ccccc4c3C[C@H](C(=O)OC)N2C(=O)CCl)cc1 [RSL3], the relative cell viability in the assay on HCC1937 turned out to be 0.54; in the assay with MDA-MB-231, 0.527.

For the compound `CCc1ccc(CCOc2ccc(CC3SC(=O)NC3=O)cc2)nc1` (centres undefined) [Pioglitazone] + COC(=O)c1ccc([C@H]2c3[nH]c4ccccc4c3C[C@H](C(=O)OC)N2C(=O)CCl)cc1 [RSL3], the relative cell viability with HCC1937 is 0.919; in the assay on MDA-MB-231, 0.629.

As to `Cc1ccc(Oc2nc3cc(-c4ccc(-c5ccccc5)cc4)c(Cl)cc3[nH]2)cc1C(=O)O` + COC(=O)c1ccc([C@H]2c3[nH]c4ccccc4c3C[C@H](C(=O)OC)N2C(=O)CCl)cc1 [RSL3], the figures for the relative cell viability in the assay on HCC1937 and with MDA-MB-231 were 0.538 and 0.6, respectively.

Turning to `O=C(NC1CCN(CCCCC2(C(=O)NCC(F)(F)F)c3ccccc3-c3ccccc32)CC1)c1ccccc1-c1ccc(C(F)(F)F)cc1` [Lomitapide] + COC(=O)c1ccc([C@H]2c3[nH]c4ccccc4c3C[C@H](C(=O)OC)N2C(=O)CCl)cc1 [RSL3], the relative cell viability came out at 0.173 with HCC1937 and 0.391 in the assay with MDA-MB-231.

For the compound `Cc1c2c(=O)n(-c3ccccc3Cl)[nH]c2cc(=O)n1Cc1ccccn1` + COC(=O)c1ccc([C@H]2c3[nH]c4ccccc4c3C[C@H](C(=O)OC)N2C(=O)CCl)cc1 [RSL3], the relative cell viability was 0.452 with HCC1937 and 0.626 in the assay with MDA-MB-231.

`CC(C)CCC[C@@H](C)[C@H]1CC[C@H]2[C@@H]3CCC4=CC(=NO)CC[C@]4(C)[C@H]3CC[C@]12C` [Olesoxime] + COC(=O)c1ccc([C@H]2c3[nH]c4ccccc4c3C[C@H](C(=O)OC)N2C(=O)CCl)cc1 [RSL3]: the figures for the relative cell viability in the assay on HCC1937 and in the assay with MDA-MB-231 were 0.454 and 0.689, respectively.

Turning to `Cn1nc(C(=O)N(Cc2ccccc2)Cc2ccc(C(=O)O)cc2)c2c1-c1cc(Cl)ccc1OC2` [Nidufexor] + COC(=O)c1ccc([C@H]2c3[nH]c4ccccc4c3C[C@H](C(=O)OC)N2C(=O)CCl)cc1 [RSL3], the relative cell viability in the assay on HCC1937 amounted to 0.488; in the assay on MDA-MB-231 it was 0.673.

In the case of `C=C(C)[C@@H]1CC[C@]2(CO)CC[C@]3(C)[C@H](CC[C@@H]4[C@@]5(C)CC[C@H](O)C(C)(C)[C@@H]5CC[C@]43C)[C@@H]12` [Betulin] + COC(=O)c1ccc([C@H]2c3[nH]c4ccccc4c3C[C@H](C(=O)OC)N2C(=O)CCl)cc1 [RSL3], the values for the relative cell viability in the assay with HCC1937 and in the assay on MDA-MB-231 were 0.619 and 0.453, respectively.

Take `COc1ccc(-c2cc(=O)c3c(O)c(OC)c(O)cc3o2)cc1OC` [Eupatilin] + COC(=O)c1ccc([C@H]2c3[nH]c4ccccc4c3C[C@H](C(=O)OC)N2C(=O)CCl)cc1 [RSL3]: the relative cell viability came out at 0.354 in the assay on HCC1937 and 0.496 in the assay on MDA-MB-231.

Turning to `O=C(O)c1cc(F)c2nc(N3[C@@H]4CC[C@H]3C[C@@H](OCc3c(-c5ccccc5OC(F)(F)F)noc3C3CC3)C4)sc2c1` [Tropifexor] + COC(=O)c1ccc([C@H]2c3[nH]c4ccccc4c3C[C@H](C(=O)OC)N2C(=O)CCl)cc1 [RSL3], the results for the relative cell viability in the assay with HCC1937 and in the assay on MDA-MB-231 were 0.603 and 0.63, respectively.

For `CC(C)OC(=O)CCC/C=C\C[C@@H]1[C@@H](CC[C@@H](O)CCc2ccccc2)[C@H](O)C[C@@H]1O` [Latanoprost] + COC(=O)c1ccc([C@H]2c3[nH]c4ccccc4c3C[C@H](C(=O)OC)N2C(=O)CCl)cc1 [RSL3], the relative cell viability was determined as 1.03 in the assay with HCC1937 and 0.597 in the assay on MDA-MB-231.

As to `NC(=O)c1cccc(-c2cccc(OC(=O)NC3CCCCC3)c2)c1` + COC(=O)c1ccc([C@H]2c3[nH]c4ccccc4c3C[C@H](C(=O)OC)N2C(=O)CCl)cc1 [RSL3], the relative cell viability with HCC1937 came out at 0.407; in the assay with MDA-MB-231 it was 0.707.

With `Cc1cc(=O)oc2c(O)c(O)ccc12` [7,8-Dihydroxy-4-methylcoumarin] + COC(=O)c1ccc([C@H]2c3[nH]c4ccccc4c3C[C@H](C(=O)OC)N2C(=O)CCl)cc1 [RSL3], the results for the relative cell viability in the assay on HCC1937 and in the assay on MDA-MB-231 were 0.539 and 0.7, respectively.

`Cc1cc(SCc2sc(-c3ccc(C(F)(F)F)cc3)nc2C)ccc1OCC(=O)O` + COC(=O)c1ccc([C@H]2c3[nH]c4ccccc4c3C[C@H](C(=O)OC)N2C(=O)CCl)cc1 [RSL3]: the relative cell viability with HCC1937 was found to be 0.339; in the assay on MDA-MB-231, 0.554.

Consider `CC1(N)CCN(c2cnc(-c3cccc(Cl)c3Cl)c(N)n2)CC1` [SHP099 hydrochloride] + COC(=O)c1ccc([C@H]2c3[nH]c4ccccc4c3C[C@H](C(=O)OC)N2C(=O)CCl)cc1 [RSL3], for which the relative cell viability in the assay with HCC1937 was determined as 0.397; in the assay on MDA-MB-231 it was 0.628.

On to `C=C[C@H]1CN2CC[C@H]1C[C@@H]2[C@@H](O)c1ccnc2ccc(OC)cc12` [Quinidine sulfate] + COC(=O)c1ccc([C@H]2c3[nH]c4ccccc4c3C[C@H](C(=O)OC)N2C(=O)CCl)cc1 [RSL3], for which the relative cell viability in the assay with HCC1937 was 0.439; with MDA-MB-231 it was 0.673.

As for `CC(C)c1onc(-c2c(Cl)cccc2Cl)c1COc1ccc(/C=C/c2cccc(C(=O)O)c2)c(Cl)c1` + COC(=O)c1ccc([C@H]2c3[nH]c4ccccc4c3C[C@H](C(=O)OC)N2C(=O)CCl)cc1 [RSL3], the relative cell viability in the assay with HCC1937 came out at 0.874; in the assay with MDA-MB-231, 0.699.

For `Cn1c2cc([S+](C)[O-])sc2c2cnn(Cc3cccc(N)c3)c(=O)c21` (centres undefined) + COC(=O)c1ccc([C@H]2c3[nH]c4ccccc4c3C[C@H](C(=O)OC)N2C(=O)CCl)cc1 [RSL3], the relative cell viability with HCC1937 came to 0.402; in the assay on MDA-MB-231, 0.677.

Turning to `Cc1ccc(/C=C2\SC(=S)N(CCCCCC(=O)Nc3ccc(C(=O)O)c(O)c3)C2=O)cc1` + COC(=O)c1ccc([C@H]2c3[nH]c4ccccc4c3C[C@H](C(=O)OC)N2C(=O)CCl)cc1 [RSL3], the relative cell viability with HCC1937 was 0.632; with MDA-MB-231, 0.577.

For `CN(CCOc1ccc(CC2SC(=O)NC2=O)cc1)c1ccccn1` (centres undefined) [Rosiglitazone HCl] + COC(=O)c1ccc([C@H]2c3[nH]c4ccccc4c3C[C@H](C(=O)OC)N2C(=O)CCl)cc1 [RSL3], the relative cell viability with HCC1937 was 0.486; in the assay with MDA-MB-231 it was 0.714.

Regarding `Cc1c(C(=O)Nc2ccc(CO)cc2)nnn1Cc1ccc(Cl)c(Cl)c1` + COC(=O)c1ccc([C@H]2c3[nH]c4ccccc4c3C[C@H](C(=O)OC)N2C(=O)CCl)cc1 [RSL3], the relative cell viability in the assay with HCC1937 is 0.406; with MDA-MB-231 it was 0.573.

Consider `CN(CCOc1ccc(CC2SC(=O)NC2=O)cc1)c1ccccn1` (centres undefined) [Rosiglitazone] + COC(=O)c1ccc([C@H]2c3[nH]c4ccccc4c3C[C@H](C(=O)OC)N2C(=O)CCl)cc1 [RSL3], for which the relative cell viability in the assay with HCC1937 came to 1.26; in the assay on MDA-MB-231 it was 0.646.

As to `O=C(Nc1ccc(C(O)(C(F)(F)F)C(F)(F)F)cc1)c1ccccc1Cl` + COC(=O)c1ccc([C@H]2c3[nH]c4ccccc4c3C[C@H](C(=O)OC)N2C(=O)CCl)cc1 [RSL3], the relative cell viability in the assay on HCC1937 stood at 0.489; in the assay with MDA-MB-231, 0.616.

Regarding `CCCCCCCCCCC[C@@H](C[C@@H]1OC(=O)[C@H]1CCCCCC)OC(=O)[C@H](CC(C)C)NC=O` [Orlistat] + COC(=O)c1ccc([C@H]2c3[nH]c4ccccc4c3C[C@H](C(=O)OC)N2C(=O)CCl)cc1 [RSL3], the relative cell viability in the assay with HCC1937 was 0.572; in the assay with MDA-MB-231, 0.167.

In the case of `CN(C)C(=N)NC(=N)N` [Metformin hydrochloride] + COC(=O)c1ccc([C@H]2c3[nH]c4ccccc4c3C[C@H](C(=O)OC)N2C(=O)CCl)cc1 [RSL3], the relative cell viability came out at 0.855 in the assay on HCC1937 and 0.605 in the assay on MDA-MB-231.

In the case of `O=S(=O)(O)c1ccc2cc(N=Nc3cc(S(=O)(=O)O)c4cccnc4c3O)ccc2c1` + COC(=O)c1ccc([C@H]2c3[nH]c4ccccc4c3C[C@H](C(=O)OC)N2C(=O)CCl)cc1 [RSL3], the results for the relative cell viability in the assay with HCC1937 and in the assay on MDA-MB-231 were 0.511 and 0.744, respectively.

Consider `CCCCCCCCCCCCCCOc1ccc(C(=O)OCC(=O)N(C)CC(=O)OCC)o1` [Olumacostat Glasaretil] + COC(=O)c1ccc([C@H]2c3[nH]c4ccccc4c3C[C@H](C(=O)OC)N2C(=O)CCl)cc1 [RSL3], for which the values for the relative cell viability in the assay on HCC1937 and with MDA-MB-231 were 0.281 and 0.278, respectively.

Consider `Nc1ccc(O)c(C(=O)O)c1` [Mesalamine] + COC(=O)c1ccc([C@H]2c3[nH]c4ccccc4c3C[C@H](C(=O)OC)N2C(=O)CCl)cc1 [RSL3], for which the relative cell viability in the assay on HCC1937 was determined as 0.635; in the assay on MDA-MB-231 it was 0.592.

On to `Cc1c(C)c2c(c(C)c1O)CCC(C)(COc1ccc(CC3SC(=O)NC3=O)cc1)O2` (centres undefined) [Troglitazone] + COC(=O)c1ccc([C@H]2c3[nH]c4ccccc4c3C[C@H](C(=O)OC)N2C(=O)CCl)cc1 [RSL3], for which the relative cell viability in the assay on HCC1937 was found to be 0.431; with MDA-MB-231 it was 0.686.
